Measurements reported in PubChem BioAssay.
Active and inactive are the calls of the source. Unless noted, no rule for the calls is given here.

Tests used:
[1] = resazurin metabolic signal in HepG2 cells – cell-based, resazurin fluorescence, 24 h, PK04 Diversity Set, profiling panel (AID 1172); details: HepG2 viability, higher = more signal; also: test concentration not given here
[2] = budding yeast growth changes without added modifier – OD600, strain BY4716, 24 h, basal condition, primary screen (AID 1173); details: S. cerevisiae BY4716 growth, OD600, 24 h; higher = more signal, called active from +8 up or from −8 down
[3] = viability profiling in MM1S myeloma cells – cell-based, resazurin fluorescence, basal, 24 h, PK04 Diversity Set, profiling panel (AID 1174); details: higher = more signal, called active from +8 up or from −8 down;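 also: MM1S multiple myeloma cell line; test concentration not given here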
[4] = target: Dihydroorotate dehydrogenase (quinone), mitochondrial (Plasmodium falciparum (isolate 3D7)) (UniProt Q08210); test: inhibition of P. falciparum DHODH – biochemical, C-terminal His tag, absorbance 600 nm, primary screen (AID 1175); details: PfDHODH enzyme, DCIP absorbance 600 nm; higher = more signal, called active from +8 up or from −8 down;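 also: recombinant parasite enzyme with a five histidine tag at its C terminus; test concentration not given here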
[5] = inhibition of PAO1 biofilm formation – strain PAO1, LB-PBS medium, absorbance 600 nm, primary screen (AID 1176); also: test concentration not given here; details: P. aeruginosa PAO1 growth/biofilm, A600, 12 h; higher = more signal
[6] = growth modulation of vineyard yeast isolate – strain RM11-1a, OD600, basal, 24 h, primary screen (AID 1177);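 also: cultures grown under basal conditions with no added stressor; test concentration not given here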; details: S. cerevisiae RM11-1a growth, OD600, 24 h; higher = more signal, called active from +8 up or from −8 down
[7] = growth of efflux-deficient E. coli DRC39 – strain DRC39, OD650, 24 h, E. coli filamentation inducers, primary screen (AID 1178);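 also: growth measured as culture turbidity by optical density at 650 nm; test concentration not given here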; details: E. coli DRC39 acrAB, higher = more signal, called active from +8 up or from −8 down
[8] = growth of efflux-deficient E. coli DRC39 – strain DRC39, OD650, 48 h, E. coli filamentation inducers, primary screen (AID 1179);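 also: screen aims at cell division blockers that make cells filament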; details: E. coli DRC39 delta-acrAB growth, higher = more signal, called active from +8 up or from −8 down
[9] = viability profiling in RPMI8226 myeloma cells – cell-based, resazurin fluorescence, basal, 24 h, PK04 Diversity Set, profiling panel (AID 1180); details: higher = more signal;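 also: RPMI8826 multiple myeloma cell line at 5000 cells per well; test concentration not given here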
[10] = target: E3 ubiquitin-protein ligase XIAP (Homo sapiens) (UniProt P98170); test: small molecules binding XIAP protein – biophysical, small-molecule microarray, fluorescence 635 nm, primary screen (AID 1181); details: higher = more signal;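 also: score merges 667 nm emission and signal to noise over triplicate slides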
Chain of E3 ubiquitin-protein ligase XIAP (Homo sapiens) (P98170 whole entry, looked up): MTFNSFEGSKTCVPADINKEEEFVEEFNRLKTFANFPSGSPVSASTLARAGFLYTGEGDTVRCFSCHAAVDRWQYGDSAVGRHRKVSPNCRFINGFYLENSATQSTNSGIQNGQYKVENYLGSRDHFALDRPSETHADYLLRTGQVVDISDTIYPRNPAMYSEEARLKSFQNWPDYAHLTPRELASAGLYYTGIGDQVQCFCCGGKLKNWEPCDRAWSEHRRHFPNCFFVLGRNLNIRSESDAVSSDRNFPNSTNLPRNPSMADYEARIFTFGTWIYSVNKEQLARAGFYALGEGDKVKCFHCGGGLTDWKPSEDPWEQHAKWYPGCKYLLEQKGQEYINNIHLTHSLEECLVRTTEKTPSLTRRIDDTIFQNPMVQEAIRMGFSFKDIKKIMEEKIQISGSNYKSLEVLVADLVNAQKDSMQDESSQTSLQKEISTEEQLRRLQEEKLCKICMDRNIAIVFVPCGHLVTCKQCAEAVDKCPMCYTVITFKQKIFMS

Chain of Dihydroorotate dehydrogenase (quinone), mitochondrial (Plasmodium falciparum (isolate 3D7)) (Q08210 whole entry, looked up): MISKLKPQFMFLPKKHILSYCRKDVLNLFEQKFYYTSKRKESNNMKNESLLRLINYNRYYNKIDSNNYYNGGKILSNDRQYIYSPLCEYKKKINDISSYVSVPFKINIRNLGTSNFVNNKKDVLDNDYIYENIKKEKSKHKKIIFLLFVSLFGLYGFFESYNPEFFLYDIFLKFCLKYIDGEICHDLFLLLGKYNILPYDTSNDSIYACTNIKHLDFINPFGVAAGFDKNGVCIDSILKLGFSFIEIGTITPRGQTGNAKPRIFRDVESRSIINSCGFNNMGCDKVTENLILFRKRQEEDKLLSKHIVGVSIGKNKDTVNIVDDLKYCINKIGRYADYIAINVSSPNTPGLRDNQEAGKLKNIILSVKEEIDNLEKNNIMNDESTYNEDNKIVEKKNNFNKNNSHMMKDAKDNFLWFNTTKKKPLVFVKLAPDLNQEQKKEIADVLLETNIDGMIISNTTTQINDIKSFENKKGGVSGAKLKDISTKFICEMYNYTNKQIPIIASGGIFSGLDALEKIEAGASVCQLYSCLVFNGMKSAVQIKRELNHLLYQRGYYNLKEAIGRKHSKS

For `CCN1C(=O)[C@H]2[C@H]3[C@H](O)[C@H](O)CC(=NOC[C@@H](O)COCc4ccco4)[C@H]3CC[C@H]2C1=O`, the z-score [1] was -0.92, the z-score [2] was -0.54 (inactive) and the z-score [3] was -0.809 (inactive). The composite z-score [4] was -0.164 (inactive), the z-score [5] was -0.425 (inactive) and the z-score [6] was -0.178 (inactive). The z-score [7] was -0.0557 (inactive), the z-score [8] was 0.322 (inactive) and the z-score [9] was -1.23. For the same compound, the composite z-score [10] was -0.0948.

In the case of `CCOC(=O)[C@H](Cc1ccccc1)NC(=O)CCC1CC(OC(=O)NCCc2ccc(F)cc2)CC2(CCCC(COC(=O)NCCOc3ccccc3)O2)O1` (stereo not given in full), the z-score [1] was 0.121, the z-score [2] was -0.245 (inactive) and the z-score [3] was -0.02 (inactive). The composite z-score [4] was -0.189 (inactive), the z-score [5] was 0.651 (inactive) and the z-score [6] was 0.408 (inactive). The z-score [7] was 0.417 (inactive), the z-score [8] was 0.343 (inactive) and the z-score [9] was 0.194. It also gave a composite z-score [10] of -0.0166.

In the case of `COc1ccc2c(c1)O[C@@H](c1cccc(C(F)(F)F)c1)[C@H](O)C2=O`, the z-score [1] was 0.669, the z-score [2] was -14.3 (active) and the z-score [3] was -0.104 (inactive). For the same compound, the composite z-score [4] was -0.445 (inactive), the z-score [5] was 0.699 (inactive) and the z-score [6] was -1.04 (inactive). The z-score [7] was 1.23 (inactive), the z-score [8] was 1.34 (inactive) and the z-score [9] was 0.8. For the same compound, the composite z-score [10] was 0.0223.

With `COc1cccc([C@H](O)Cn2cc(-c3ccc(CON=C(C)C)cc3)nn2)c1` the z-score [1] was -0.262, the z-score [2] was -0.377 (inactive) and the z-score [3] was -0.307 (inactive). The composite z-score [4] was -0.217 (inactive), the z-score [5] was 0.475 (inactive) and the z-score [6] was -0.47 (inactive). The z-score [7] was 0.419 (inactive), the z-score [8] was 0.291 (inactive) and the z-score [9] was -0.0501. The composite z-score [10] was -0.167.

In the case of `CCOC(=O)[C@H](Cc1ccccc1)NC(=O)CCC1CC(OC(=O)NCc2cccc3ccccc23)CC2(CCCC(COC(=O)NCc3ccc4c(c3)OCO4)O2)O1` (stereo not given in full), the z-score [1] was -0.0973, the z-score [2] was -0.552 (inactive) and the z-score [3] was -0.082 (inactive). The composite z-score [4] was -0.929 (inactive), the z-score [5] was -0.373 (inactive) and the z-score [6] was -0.131 (inactive). For the same compound, the z-score [7] was 1.56 (inactive), the z-score [8] was 1.41 (inactive) and the z-score [9] was 0.922. The composite z-score [10] was -0.209.

With `CCOC(=O)CCN1C(=O)[C@H]2[C@H]3[C@H](O)[C@H](O)CC(=NOCC=C(C)CCC=C(C)C)[C@@H]3CC[C@H]2C1=O` the z-score [1] was 0.046, the z-score [2] was 0.448 (inactive) and the z-score [3] was -0.836 (inactive). For the same compound, the composite z-score [4] was 0.69 (inactive), the z-score [5] was 0.176 (inactive) and the z-score [6] was -0.839 (inactive). The z-score [7] was -1.15 (inactive), the z-score [8] was -0.209 (inactive) and the z-score [9] was -0.871. It also gave a composite z-score [10] of 0.175.

With `COC(=O)[C@@H]1CC[C@H](C)[C@@H](c2ccc(Br)cc2)N1C[C@H](O)CN=[N+]=[N-]` the z-score [1] was -0.413, the z-score [2] was -6.28 (inactive) and the z-score [3] was -0.666 (inactive). For the same compound, the composite z-score [4] was 0.294 (inactive), the z-score [5] was 1.09 (inactive) and the z-score [6] was 0.347 (inactive). For the same compound, the z-score [7] was -0.78 (inactive), the z-score [8] was -1.18 (inactive) and the z-score [9] was 0.385. The composite z-score [10] was -0.122.

For `COC(=O)CC=C1c2ccccc2[C@H](OC)[C@H]1C`, the z-score [1] was -0.71, the z-score [2] was 0.338 (inactive) and the z-score [3] was -0.788 (inactive). For the same compound, the composite z-score [4] was 0.582 (inactive), the z-score [5] was -0.245 (inactive) and the z-score [6] was -0.138 (inactive). For the same compound, the z-score [7] was 0.216 (inactive), the z-score [8] was 0.403 (inactive) and the z-score [9] was -0.49. It also gave a composite z-score [10] of 0.419.

For `COC(=O)[C@H](Cc1ccccc1)NC(=O)[C@@H](C)CO`, the z-score [1] was -0.427, the z-score [2] was -0.462 (inactive) and the z-score [3] was -0.0481 (inactive). The composite z-score [4] was -2.16 (inactive), the z-score [5] was 0.733 (inactive) and the z-score [6] was 0.0469 (inactive). For the same compound, the z-score [7] was -1.48 (inactive), the z-score [8] was -0.84 (inactive) and the z-score [9] was -0.376. The composite z-score [10] was 0.0154.

With `CC(C)CN1CCc2nc(-c3ccccc3)c3c(c2C1)CO[C@@H](C)C3` the z-score [1] was -0.622, the z-score [2] was -1.33 (inactive) and the z-score [3] was 1.21 (inactive). For the same compound, the composite z-score [4] was 0.638 (inactive), the z-score [5] was -0.588 (inactive) and the z-score [6] was 0.697 (inactive). The z-score [7] was -0.838 (inactive), the z-score [8] was -0.0811 (inactive) and the z-score [9] was 0.829. The composite z-score [10] was -0.22.

For `O=C1[C@H]2[C@H]3[C@H](O)[C@H](O)CC(=NOC[C@@H](O)COCc4ccco4)[C@@H]3CC[C@H]2C(=O)N1Cc1ccc2c(c1)OCO2`, the z-score [1] was 0.351, the z-score [2] was 0.182 (inactive) and the z-score [3] was -0.524 (inactive). For the same compound, the composite z-score [4] was -0.395 (inactive), the z-score [5] was 0.0578 (inactive) and the z-score [6] was 0.865 (inactive). The z-score [7] was 0.764 (inactive), the z-score [8] was 1.29 (inactive) and the z-score [9] was 0.501. It also gave a composite z-score [10] of -0.148.

With `COc1cccc([C@H]2Oc3ccc(OC)cc3C(=NO[C@@H](C)c3cc(-c4c(C)cc(C)cc4C)no3)[C@@H]2O)c1` the z-score [1] was -0.406, the z-score [2] was 1.18 (inactive) and the z-score [3] was 0.0117 (inactive). The composite z-score [4] was -2.77 (inactive), the z-score [5] was 0.523 (inactive) and the z-score [6] was 1.96 (inactive). For the same compound, the z-score [7] was 0.243 (inactive), the z-score [8] was -1.43 (inactive) and the z-score [9] was -0.116. The composite z-score [10] was -0.336.

With `CC(=O)OC[C@H]1O[C@H](CC=NOC(C)CN2CCCc3nc(C)c(C)cc32)C=C[C@@H]1OC(C)=O` (stereo not given in full) the z-score [1] was -0.368, the z-score [2] was -0.494 (inactive) and the z-score [3] was 0.161 (inactive). For the same compound, the composite z-score [4] was 0.159 (inactive), the z-score [5] was -0.373 (inactive) and the z-score [6] was 0.634 (inactive). The z-score [7] was 0.603 (inactive), the z-score [8] was -0.147 (inactive) and the z-score [9] was 0.12. The composite z-score [10] was 0.145.

For `CCN1C(=O)[C@H]2[C@H]3[C@H](O)[C@H](O)CC(=NO[C@H](C)c4cn([C@@H]5COC[C@H]5O)nn4)[C@@H]3CC[C@H]2C1=O`, the z-score [1] was -1.28, the z-score [2] was 1.15 (inactive) and the z-score [3] was -0.917 (inactive). The composite z-score [4] was 0.871 (inactive), the z-score [5] was 1.46 (inactive) and the z-score [6] was 0.539 (inactive). For the same compound, the z-score [7] was 0.319 (inactive), the z-score [8] was -0.787 (inactive) and the z-score [9] was -0.767. It also gave a composite z-score [10] of -0.124.
